Where “and” joins values, the source holds several entries; their conditions need not be identical. Identical values can stand only once. Results filed as inconclusive are left out. A call without a number means that no potency is given here. Values without a mark were called inactive. Calls of active or inactive are those of the source. The call rests on the fitted dose curve; in most records, active means well fitted inhibition curve with a large enough effect in the repeat runs; inconclusive means weak or mixed curves, or effect the other way; inactive means no such curve, though single readings can be large or run the other way.
Potency means the concentration at half of the fitted maximal effect.

This experiment in a line: qHTS assay to identify small molecule antagonists of the retinoic acid receptor (RAR) signaling pathway (AID 1159552; further: nearly all actives have a fitted effect of over 50% in size). The settings on record: C3RL4 RARE luciferase reporter, retinol-stimulated, 6 h; series mostly up to 92.4 µM; activity, negative = inhibition: at the top concentration. From the text: National Center for Advancing Translational Sciences [NCATS]
NIH Chemical Genomics Center [NCGC]
U.S. Environmental Protection Agency [EPA]
National Institutes of Environmental Health Sciences [NIEHS]
National Toxicology Program [NTP]
U.S. Food and Drug Administration [FDA]
All-trans Retinoic acid (atRA) is the potent natural metabolite of retinol and plays an important role in normal embryonic development and maintenance of cellular phenotype in adult animals. atRA is the activating ligand for the retinoic acid receptors (RARs) which form heterodimers with retinoid X receptors (RXRs) on the retinoic acid response element (RARE). Through activation of the RAR/RXRs nuclear receptors, atRA regulates the transcription of a large number of protein-coding genes and regulatory RNAs. Intracellular levels of atRA are controlled by the retinol signaling pathway (RSP) that regulates the biosynthesis and catabolism of atRA to maintain physiological levels. Chemicals that interfere with the RSP can cause abnormal intracellular levels of atRA and therefore are potential developmental toxicants. To assess compounds for the potential adverse effect on embryonic development through interfering with retinol signaling, a cell-based RARE luciferase reporter gene assay was used. C3RL4 cell line (OARSA/CFSAN/FDA, Laurel, MD) was used to screen Tox21 10K compound library for identifying inhibitors of the RSP.
Tox21 Assay Protocol Summary:
C3RL4 cells were seeded at 1,000/well in 4 uL of assay medium into white solid 1,536-well tissue culture plates (Greiner Bio-One North America Inc. Monroe, NC) using a Multidrop Combi (Thermo Scientific, Waltham, MA) dispenser. After incubation at 37 C and 5% CO2 for an overnight, 23 nL of compounds dissolved in DMSO, positive control or DMSO only were transferred by a Pintool station (Kalypsys, San Diego, CA). One ul of 1 uM (final concentration) of Retinol was added right after the compound addition by using a Flying Reagent Dispenser (FRD) (Aurora Discovery, San Diego, CA). After 6 hr incubation at 37 C and 5% CO2, 5 uL of Amplite Luciferase reagent (AAT Bioquest Inc. Sunnyvale, CA) was added to each assay plate using an FRD. Luminescence was quantified on a ViewLux plate reader (PerkinElmer, Waltham, MA) after 30 min incubation at room temperature.
(In general: Quantitative high-throughput screening tests each substance at several concentrations.)
`Cc1ncc([N+](=O)[O-])n1CCO`: the Potency entry was “inactive”.

For `Nc1c2c(nc3ccccc13)CCCC2`, the Potency result is “inactive”.

Regarding `CCCCCCc1ccc(O)cc1O`, the Potency entry was “inactive”.

As for `NC(=O)n1c(O)c(C(=O)c2cccs2)c2cc(Cl)ccc21`, the “activity, negative = inhibition” value is -13.1% [at 42.5 µM].

On to `C=CCc1ccc(O)c(OC)c1`, for which the Potency entry was “inactive”.

Turning to `COc1ccc2c(c1)c(CC(=O)O)c(C)n2C(=O)c1ccc(Cl)cc1`, the Potency entry was “inactive”.

Consider `CC1(C)O[C@@H]2C[C@H]3[C@@H]4CCC5=CC(=O)C=C[C@]5(C)[C@@]4(F)[C@@H](O)C[C@]3(C)[C@]2(C(=O)CO)O1`, for which the Potency result is “inactive”.

As for `O=c1[nH]cnc2c1ncn2[C@H]1CC[C@@H](CO)O1`, the Potency result is “inactive”.

As for `Nc1c(N=Nc2ccc(-c3ccc(N=Nc4cc(S(=O)(=O)O)c5ccccc5c4N)cc3)cc2)cc(S(=O)(=O)O)c2ccccc12`, the “activity, negative = inhibition” value is -29.8%.

In the case of `O=C1OC2(c3ccccc31)c1cc(Br)c(O)c(Br)c1Oc1c2cc(Br)c(O)c1Br`, the Potency entry was “inactive”.

As for `Oc1ccccc1`, the Potency result is “inactive”.

Turning to `Nc1ccc2c(c1)CN1C(=O)c3ccccc3C1=N2`, the activity, negative = inhibition was -41% [at 19 µM].

As to `CC12CCC(CC1)C(C)(C)O2`, the Potency entry is “inactive”.

`O=CC(=O)c1ccccc1`: the “activity, negative = inhibition” value was 49.3%.

`COc1ccc2cc(S(=O)(=O)N[C@H](CC(=O)N[C@H](Cc3ccc(CN4[C@H](C)CCC[C@@H]4C)cc3)C(=O)N(C)C(C)C)c3ccc4c(c3)OCO4)ccc2c1`: the Potency was 51.6 µM (active).

As to `Cn1c(=O)c2c(ncn2C)n(C)c1=O`, the Potency entry was “inactive”.

Consider `CC/C(=C(\c1ccccc1)c1ccc(OCCN(C)C)cc1)c1ccccc1`, for which the Potency is 54.4 µM (active) [middle of 5 runs].

In the case of `O=C(O)CC(O)C(=O)O` (stereo not given), the Potency result was “inactive”.

As to `O=C(Nc1ncc([N+](=O)[O-])s1)c1cccs1`, the “activity, negative = inhibition” value was 48.7% [at 42.5 µM].

On to `NC(CO)(CO)CO`, for which the Potency entry is “inactive”.

Turning to `O=S1(=O)OC(c2ccc(O)cc2)(c2ccc(O)cc2)c2ccccc21`, the Potency result is “inactive”.

Consider `CCCCOC(=O)c1ccc(O)cc1`, for which the Potency result was “inactive”.

Take `COc1ccc(C(Cl)=C(c2ccc(OC)cc2)c2ccc(OC)cc2)cc1`: the Potency entry was “inactive”.

As to `CCCCC1(COC(=O)CCC(=O)O)C(=O)N(c2ccccc2)N(c2ccccc2)C1=O`, the Potency result was “inactive”.

`C=C(C)C(=O)OCC(C)O` (stereo not given): the Potency result is “inactive”.

On to `CCN(CC)C(=O)c1cccc(C)c1`, for which the Potency entry is “inactive”.

For the compound `CC(C)C(=O)Nc1ccc([N+](=O)[O-])c(C(F)(F)F)c1`, the “activity, negative = inhibition” value is -18.7%.

`CCCCCCCC(=O)OCC(COC(=O)CCCCCCC)OC(=O)CCCCCCC`: the Potency entry is “inactive”.

Consider `CCCCCCCCCCCCCCCC[N+](C)(C)Cc1ccccc1`, for which the Potency was 56.2 µM (active) and 27.8 µM (active) and 23.7 µM (active).

Consider `Cc1cc(C)nc(NS(=O)(=O)c2ccc(N)cc2)n1`, for which the Potency entry is “inactive”.

As for `CC(=O)C(=O)O`, the Potency result was “inactive”.

With `Cc1c(C(=O)O)c(O)cc2c1C(=O)c1c(O)c([C@@H]3O[C@H](CO)[C@@H](O)[C@H](O)[C@H]3O)c(O)c(O)c1C2=O`, the “activity, negative = inhibition” value is -11.4% [at 42.5 µM].

For `CN(C)C(=O)Nc1ccc(Cl)c(Cl)c1`, the Potency entry is “inactive”.

Take `COc1ccc(CN(CCN(C)C)c2ccccn2)cc1`: the Potency entry was “inactive”.

Turning to `CN(C)CCOC(C)(c1ccccc1)c1ccccn1` (stereo not given), the Potency result was “inactive”.

`COc1cccc(O)c1O`: the Potency is 56.6 µM (active).

On to `CN(C)C(=S)SC(=S)N(C)C`, for which the Potency was 1.77 µM (active) and 1.93 µM (active) and 2.37 µM (active).

As for `C=C1CC[C@H](O)C/C1=C\C=C1/CCC[C@]2(C)[C@@H]([C@H](C)CCCC(C)C)CC[C@@H]12`, the “activity, negative = inhibition” value is -7.77%.

Consider `CN[C@H]1CC[C@@H](c2ccc(Cl)c(Cl)c2)c2ccccc21`, for which the Potency is 26.6 µM (active).

As to `CS(=O)(=O)OCCCCOS(C)(=O)=O`, the Potency result was “inactive”.

The record behind these values is PubChem BioAssay (Tox21).
